Measurements published in PubChem BioAssay.

test: reversal of MRP1-mediated doxorubicin resistance, pilot screen, H69AR cells, doxorubicin co-treatment (AID 601); settings: H69AR cells + 2 uM doxorubicin, CellTiter-Glo, 72 h; measured here: viability with 2 uM doxorubicin; at 10 µM; stronger effect = lower value

**Q.** Which viability does the source give for `O=C(CS(=O)(=O)c1cn(Cc2ccc(Cl)cc2)c2ccccc12)N1CCCC1` here?
**A.** Its viability is 82.3%.

**Q.** Which viability does the source give for `O=c1c2cc(N3CCOCC3)ccc2[nH]c(=S)n1CCCN1CCCC1` here?
**A.** Its viability is 85.4%.

**Q.** For `CCOC(=O)c1[nH]c(C)c(C(=O)Nc2ccc(C)c(Cl)c2)c1C`, which viability is on record?
**A.** Its viability is 57.6%.

**Q.** For `CSc1nnc(-c2nnc(SC)n2-c2ccccc2)n1-c1ccccc1`, which viability is on record?
**A.** The viability was 88.6%.

**Q.** Which viability does the source give for `COc1ccc(C(=O)NCc2ccccc2OC)cc1` here?
**A.** Its viability is 95.8%.

**Q.** Which viability does the source give for `CCOC(=O)c1[nH]c(C)c(C(=O)N2CCN(C(=O)c3ccco3)CC2)c1C` here?
**A.** Its viability is 95.6%.

**Q.** For `O=C(O)c1oc2ccccc2c1-n1cccc1`, which viability is on record?
**A.** The viability was 97.8%.

**Q.** Which viability does the source give for `Cc1nn(-c2ccc(F)cc2)c(C)c1NS(=O)(=O)c1ccc(Cl)cc1` here?
**A.** Its viability is 82.2%.

**Q.** Which viability does the source give for `O=C(CSc1nnc(-c2ccccc2)c(-c2ccccc2)n1)N1CCOCC1` here?
**A.** The viability was 72.5%.

**Q.** For `O=C(NCCCNC(=O)c1ccccn1)c1ccccn1`, which viability is on record?
**A.** Its viability is 92.1%.

**Q.** With `Cn1c(=O)c2[nH]c(NCC3CCCO3)nc2n(-c2ccccc2)c1=O` (stereo not drawn) as the molecule, how does the viability read?
**A.** The viability was 91.5%.

**Q.** With `CCOC(=O)c1c(C)[nH]c(C=Nc2ccccc2)c1O` as the molecule, how does the viability read?
**A.** Its viability is 90.8%.

**Q.** Which viability does the source give for `COc1ccc(-n2c(SCc3ccc(C#N)cc3)nnc2-c2ccccn2)cc1` here?
**A.** The viability was 85%.

**Q.** Which viability does the source give for `O=C(O)c1ccc2c(c1)N(Cc1ccccc1F)C(=O)c1ccccc1S2=O` (stereo not drawn) here?
**A.** Its viability is 97.8%.

**Q.** With `Cc1onc(-c2ccccc2Cl)c1C(=O)Nc1cccc(-c2cn3cccnc3n2)c1` as the molecule, how does the viability read?
**A.** The viability was 84.5%.

**Q.** Which viability does the source give for `COc1cc(OC)cc(C(=O)NCCN2CCOCC2)c1` here?
**A.** The viability was 92.6%.

**Q.** Which viability does the source give for `Cn1c(=O)[nH]c(=O)c2c1nc(N1CCNCC1)n2CCOc1ccccc1` here?
**A.** Its viability is 90.6%.

**Q.** Which viability does the source give for `COc1ccc(CC(NC(C)=O)C(=O)NC2CCN(c3nc(C)cc(C)c3C#N)CC2)c(OC)c1` (stereo not drawn) here?
**A.** The viability was 105%.
